# In PubChem BioAssay (NCATS):
# Results filed as inconclusive are left out. The source made the active and inactive calls. Unless noted, the call rests on the fitted dose curve; in most records, active means well fitted inhibition curve with a large enough effect; inconclusive means small, poorly fitted or top-dose-only effect; inactive means flat fitted curve, though single readings scatter.
# Columns and labels:
# [1] = qHTS drug screen for cell cycle checkpoint inhibitors in PARPi-resistant BRCA-mutant ovarian cancer cell lines. (AID 1963452; calls by dose curve); conditions: PEO1/OlaR viability, CellTiter-Glo luminescence, 96 h, stronger effect = lower value
# Summary of the method: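 PEO1, PEO4 and PEO1/OlaR ovarian cancer cells, 600 per well, exposed 96 h at 37C to a dilution series. Viability read by CellTiter-Glo luminescence, normalized to DMSO and empty wells; activity summarized as Z-AUC.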
# [2] = qHTS for identification of novel therapeutic agents for treatment of microphthalmiaassociated transcription factor (MiT) renal cell carcinoma (RCC) (AID 1963991; calls by dose curve; further: potency means the concentration at half of the fitted maximal effect;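 on z-score: curves scaled with 100% = DMSO viability and 0% = empty wells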); conditions: CellTiter-Glo, 48 h; for z-score: stronger effect = lower value
# Summary of the method: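 UOK109/UOK124/UOK145 (TFE3 fusions, three partners); 500 cells/well; MIPE v4.0, 1912 cpds, 11 conc.; 48 h, 37 C; CellTiter-Glo, 15 min RT; lum. Norm.: DMSO 100%, empty 0%.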
# [3] = qHTS profiling for inhibitors of Plasmodium falciparum proliferation (AID 504749); further: nearly all actives have a fitted effect of over 60% in size; further: potency means the concentration at half of the fitted maximal effect;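 on activity, negative = inhibition: 0% = DMSO vehicle and full inhibition = artemisinin control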; conditions: P. falciparum in erythrocytes, SYBR Green DNA, 72 h
# Summary of the method: (§1)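 SYBR Green fluorescence (ex 485 nm, em 535 nm) reports parasite DNA after 72 h compound exposure of infected red cells at 0.3% parasitemia, 2.5% hematocrit; signal normalized to 0.29 uM artemisinin and vehicle wells.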
# [4] = system: 3D7; assay: as above; conditions: P. falciparum in erythrocytes, SYBR Green DNA, 72 h; series mostly up to 28.7 µM
# Summary of the method: as §1
# [5] = system: 7G8; assay: as above; conditions: P. falciparum in erythrocytes, SYBR Green DNA, 72 h; series mostly up to 28.7 µM
# Summary of the method: as §1
# [6] = system: AA1029; assay: as above; conditions: P. falciparum in erythrocytes, SYBR Green DNA, 72 h; series mostly up to 28.7 µM
# Summary of the method: as §1
# [7] = system: AS120; assay: as above; conditions: P. falciparum in erythrocytes, SYBR Green DNA, 72 h; series mostly up to 28.7 µM
# Summary of the method: as §1
# [8] = system: ATS189; assay: as above; conditions: P. falciparum in erythrocytes, SYBR Green DNA, 72 h; series mostly up to 28.7 µM
# Summary of the method: as §1
# [9] = system: ATS95; assay: as above; conditions: P. falciparum in erythrocytes, SYBR Green DNA, 72 h; series mostly up to 28.7 µM
# Summary of the method: as §1
# [10] = system: C2A; assay: as above; conditions: P. falciparum in erythrocytes, SYBR Green DNA, 72 h; series mostly up to 28.7 µM
# Summary of the method: as §1
# [11] = system: CP185; assay: as above; conditions: P. falciparum in erythrocytes, SYBR Green DNA, 72 h; series mostly up to 28.7 µM
# Summary of the method: as §1
# [12] = system: CP191; assay: as above; conditions: P. falciparum in erythrocytes, SYBR Green DNA, 72 h; series mostly up to 28.7 µM
# Summary of the method: as §1
# [13] = system: CP192; assay: as above; conditions: P. falciparum in erythrocytes, SYBR Green DNA, 72 h; series mostly up to 28.7 µM
# Summary of the method: as §1
# [14] = system: CP194; assay: as above; conditions: P. falciparum in erythrocytes, SYBR Green DNA, 72 h; series mostly up to 28.7 µM
# Summary of the method: as §1
# [15] = measured here: PEO1 parental Z-AUC
# [16] = TFE3-RCC UOK109 viability, measured here: UOK109 Z-AUC
# [17] = TFE3-RCC viability, measured here: UOK124 Z-AUC
# [18] = TFE3-RCC viability, measured here: UOK145 Z-AUC
# [19] = at 28.7 µM (top of the series), parasite line A
# [20] = at 28.7 µM (top of the series), parasite line B
smiles,measurement,setting,value
O=c1[nH]cnc2[nH]ncc12,Z-AUC,[1],-0.687 (inactive)
same,Z-AUC,[1]; [15],-0.667
same,Z-AUC,[1]; measured here: PEO4 Z-AUC,-0.722
same,z-score,[2]; [16],0.431
same,z-score,[2]; [17],0.33
same,z-score,[2]; [18],0.0964
same,"activity, negative = inhibition",[3]; [19],-0.162% (inactive)
same,"activity, negative = inhibition",[3]; [20],2.37% (inactive)
same,Potency,[4],inactive
same,Potency,[5],inactive
same,Potency,[6],inactive
same,Potency,[7],inactive
same,Potency,[8],inactive
same,Potency,[9],inactive
same,Potency,[10],inactive
same,Potency,[11],inactive
same,Potency,[12],inactive
same,Potency,[13],inactive
same,Potency,[14],inactive
NC(=O)c1ccc(-c2nc(-c3ccc4c(c3)OCO4)c(-c3ccccn3)[nH]2)cc1,Z-AUC,[1],0.53 (inactive)
same,Z-AUC,[1]; [15],1.15
same,Z-AUC,[1]; measured here: PEO4 Z-AUC,0.909
same,z-score,[2]; [16],0.874
same,z-score,[2]; [17],1.69
same,z-score,[2]; [18],0.197
C#Cc1cccc(Nc2ncnc3cc(OCCOC)c(OCCOC)cc23)c1,Z-AUC,[1],-0.425 (inactive)
same,Z-AUC,[1]; [15],-1.02
same,Z-AUC,[1]; measured here: PEO4 Z-AUC,-0.978
same,Potency,"[2]; TFE3-RCC UOK109 viability, active = Z-AUC below -0.8 in all three lines",0.0526 µM (active)
same,z-score,[2]; [16],-2.56
same,z-score,[2]; [17],-1.06
same,z-score,[2]; [18],-1.55
same,Potency,[4],8.91 µM (active)
same,Potency,[5],11.2 µM (active)
same,Potency,[6],8.91 µM (active)
same,Potency,[7],11.2 µM (active)
same,Potency,[11],inactive
same,Potency,[13],inactive
O=C(O)CCc1ccc(NCc2cccc(Oc3ccccc3)c2)cc1,Z-AUC,[1],1.62 (inactive)
same,Z-AUC,[1]; [15],1.54
same,Z-AUC,[1]; measured here: PEO4 Z-AUC,1.47
same,z-score,[2]; [16],0.226
same,z-score,[2]; [17],0.797
same,z-score,[2]; [18],0.0253
CC(=O)Oc1ccccc1C(=O)O,Z-AUC,[1],0.925 (inactive)
same,Z-AUC,[1]; [15],0.885
same,Z-AUC,[1]; measured here: PEO4 Z-AUC,1.16
same,"activity, negative = inhibition",[3]; [19],3.3% (inactive)
same,"activity, negative = inhibition",[3]; [20],6.15% (inactive)
same,Potency,[4],inactive
same,Potency,[5],inactive
same,Potency,[6],inactive
same,Potency,[7],inactive
same,Potency,[8],inactive
same,Potency,[9],inactive
same,Potency,[10],inactive
same,Potency,[11],inactive
same,Potency,[12],inactive
same,Potency,[13],inactive
same,Potency,[14],inactive
OCCn1cc(-c2cnc3nnn(Cc4ccc5ncccc5c4)c3n2)cn1,Z-AUC,[1],-0.182 (inactive)
same,Z-AUC,[1]; [15],0.0266
same,Z-AUC,[1]; measured here: PEO4 Z-AUC,0.506
same,z-score,[2]; [16],0.421
same,z-score,[2]; [17],0.338
same,z-score,[2]; [18],0.859
N#CC[C@H](C1CCCC1)n1cc(-c2ncnc3[nH]ccc23)cn1,Z-AUC,[1],0.476 (inactive)
same,Z-AUC,[1]; [15],0.0833
same,Z-AUC,[1]; measured here: PEO4 Z-AUC,0.752
NS(=O)(=O)c1cc2c(cc1Cl)NC=NS2(=O)=O,Z-AUC,[1],0.885 (inactive)
same,Z-AUC,[1]; [15],1.02
same,Z-AUC,[1]; measured here: PEO4 Z-AUC,0.779
same,z-score,[2]; [16],0.178
same,z-score,[2]; [17],0.944
same,z-score,[2]; [18],0.209
same,"activity, negative = inhibition",[3]; [19],7.83% (inactive)
same,"activity, negative = inhibition",[3]; [20],11% (inactive)
same,Potency,[4],inactive
same,Potency,[5],inactive
same,Potency,[6],inactive
same,Potency,[7],inactive
same,Potency,[8],inactive
same,Potency,[9],inactive
same,Potency,[10],inactive
same,Potency,[11],inactive
same,Potency,[12],inactive
same,Potency,[13],inactive
same,Potency,[14],inactive
O=C(O)[C@@H](c1ccc(OCc2ccc3ccccc3n2)cc1)C1CCCC1,Z-AUC,[1],1.02 (inactive)
same,Z-AUC,[1]; [15],0.403
same,Z-AUC,[1]; measured here: PEO4 Z-AUC,0.552
same,z-score,[2]; [16],0.431
same,z-score,[2]; [17],0.636
same,z-score,[2]; [18],0.202
CCN(CC)CCCC(C)Nc1nc(C)cc(Nc2ccc3nc(C)cc(N)c3c2)n1 (stereo not given),Z-AUC,[1],0.723 (inactive)
same,Z-AUC,[1]; [15],0.692
same,Z-AUC,[1]; measured here: PEO4 Z-AUC,0.29
same,z-score,[2]; [16],0.273
same,z-score,[2]; [17],0.864
same,z-score,[2]; [18],0.237
O=c1ncn2nc(Sc3ccc(F)cc3F)ccc2c1-c1c(Cl)cccc1Cl,Z-AUC,[1],-0.105 (inactive)
same,Z-AUC,[1]; [15],0.606
same,Z-AUC,[1]; measured here: PEO4 Z-AUC,0.747
same,z-score,[2]; [16],0.124
same,z-score,[2]; [17],1.12
same,z-score,[2]; [18],1.1
Nc1nc2c(ncn2COCCO)c(=O)[nH]1,Z-AUC,[1],-0.761 (inactive)
same,Z-AUC,[1]; [15],-0.588
same,Z-AUC,[1]; measured here: PEO4 Z-AUC,-0.538
same,"activity, negative = inhibition","[3]; at 12.8 µM (top of the series), parasite line A",8.65% (inactive)
same,"activity, negative = inhibition","[3]; at 12.8 µM (top of the series), parasite line B",-5.76% (inactive)
same,Potency,[4],inactive
same,Potency,[5],inactive
same,Potency,[6],inactive
same,Potency,[7],inactive
same,Potency,[8],inactive
same,Potency,[9],inactive
same,Potency,[10],inactive
same,Potency,[11],inactive
same,Potency,[12],inactive
same,Potency,[13],inactive
same,Potency,[14],inactive
CC(c1cc2ccccc2s1)N(O)C(N)=O (stereo not given),Z-AUC,[1],-0.588 (inactive)
same,Z-AUC,[1]; [15],-0.0331
same,Z-AUC,[1]; measured here: PEO4 Z-AUC,-0.638
same,z-score,[2]; [16],0.403
same,z-score,[2]; [17],0.701
same,z-score,[2]; [18],0.104
same,"activity, negative = inhibition",[3]; [19],3.01% (inactive)
same,"activity, negative = inhibition",[3]; [20],-4.79% (inactive)
same,Potency,[4],inactive
same,Potency,[5],inactive
same,Potency,[6],inactive
same,Potency,[8],inactive
same,Potency,[9],inactive
same,Potency,[10],inactive
same,Potency,[11],inactive
same,Potency,[12],inactive
same,Potency,[13],inactive
same,Potency,[14],inactive
